In PubChem BioAssay (Tox21):
Results filed as inconclusive are left out. Activity calls are given as the source filed them. Unless noted, calls come from the whole dose curve; as a rule, active = well fitted curve in the direction sought with a large enough effect in the repeat runs; inconclusive = weak or mixed curves; inactive = no such curve, though single readings can be large; an effect the other way counts as inactive or inconclusive.

Key:
[1] = qHTS assay to identify small molecule antagonists of the estrogen related receptor signaling pathway with the pleiotropic PPARgamma coactivator (PGC) from Tox21 10K library - cell viability counter screen (AID 1224840; active = well fitted cell-killing curve with a large enough effect in the repeat runs, not every such curve was filed as active; note: nearly all actives have a fitted effect of over 40% in size)
Method in brief: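 Following seeding of 2,000 PGC/ERR cells/well and 6 hours' incubation, test compounds were delivered in DMSO. The plates then sat 17.5 hours at 37 C before a fluorogenic live-cell protease reagent (CellTiter-Fluor) was read after 30 min.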

[2] = biological target: Thyrotropin receptor (Homo sapiens) (UniProt P16473); assay: qHTS assay to identify small molecule agonists of the thyroid stimulating hormone receptor (TSHR) signaling pathway (AID 1224843; calls by dose curve; note: nearly all actives have a fitted effect of over 45% in size)
Chain of Thyrotropin receptor (Homo sapiens) (P16473 whole entry, looked up): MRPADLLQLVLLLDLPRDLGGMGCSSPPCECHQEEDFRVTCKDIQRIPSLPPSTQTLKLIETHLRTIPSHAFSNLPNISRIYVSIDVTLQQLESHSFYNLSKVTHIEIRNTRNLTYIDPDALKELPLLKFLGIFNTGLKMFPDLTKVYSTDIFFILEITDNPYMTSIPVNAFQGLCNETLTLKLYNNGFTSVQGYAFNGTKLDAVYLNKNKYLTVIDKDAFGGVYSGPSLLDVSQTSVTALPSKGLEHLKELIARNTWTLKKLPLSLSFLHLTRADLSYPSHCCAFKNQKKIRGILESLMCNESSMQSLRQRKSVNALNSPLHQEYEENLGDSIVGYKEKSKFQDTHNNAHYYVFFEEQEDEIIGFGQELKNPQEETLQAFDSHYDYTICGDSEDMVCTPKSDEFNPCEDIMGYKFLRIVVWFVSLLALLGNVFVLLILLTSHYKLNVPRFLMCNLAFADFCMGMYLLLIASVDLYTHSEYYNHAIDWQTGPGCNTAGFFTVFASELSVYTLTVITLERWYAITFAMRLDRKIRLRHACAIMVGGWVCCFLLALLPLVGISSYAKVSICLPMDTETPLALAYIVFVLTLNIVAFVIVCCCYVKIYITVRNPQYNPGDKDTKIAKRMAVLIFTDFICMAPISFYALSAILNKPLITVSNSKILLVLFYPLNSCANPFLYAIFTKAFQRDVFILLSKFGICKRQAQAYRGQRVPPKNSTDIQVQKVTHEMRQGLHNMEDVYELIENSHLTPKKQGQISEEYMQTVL
Method in brief: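 TSHR-HEK293 cells in agonist mode, 30 min room-temperature step, then cAMP measured by competitive HTRF (cAMP-d2 with anti-cAMP cryptate) after 1 h at room temperature. Tested at 15 concentrations in triplicate.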

[3] = qHTS assay to identify small molecule agonists of the hypoxia (HIF-1) signaling pathway - cell viability counter screen (AID 1224844; calls by dose curve; note: nearly all actives have a fitted effect of over 50% in size)
Method in brief: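 Cells (HRE-bla ME-180, 2,000 per well) sat 5 hrs at 37C, got compound for 17 hrs, were read for CCF4-AM FRET, and were finally lysed with CellTiter-Glo for a 30 min room-temperature luminescence read.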

[4] = qHTS assay to identify small molecule agonists of H2AX (AID 1224845; active = well fitted activation curve with a large enough effect in the signal ratio in the repeat runs, not every such curve was filed as active; the % refers to the signal ratio)
Method in brief: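 Wild-type CHO-K1 cells, plated overnight, exposed 3hr at 37C to 15 concentrations (0.76% DMSO final). Lysed, then HTRF anti-pH2AX (S139) cryptate and anti-H2AX-d2 antibodies, 24 hr room temperature; 665/620 nm emission read.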

[5] = qHTS assay to identify small molecule agonists of the hypoxia (HIF-1) signaling pathway (AID 1224846; active = well fitted activation curve with a large enough effect in the signal ratio in the repeat runs, not every such curve was filed as active; the % refers to the signal ratio)
Method in brief: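 A low-serum medium (0.5% dialyzed FBS) holding 2,000 HRE-bla ME-180 cells per well is preincubated for 5 hrs, dosed with compounds by pintool, and kept a further 17 hrs at 37C, 5% CO2 before CCF4-AM FRET detection of beta-lactamase.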

[6] = qHTS assay to identify small molecule agonists of H2AX - cell viability counter screen (AID 1224847; calls by dose curve; note: top concentration of the series differs between compounds; nearly all actives have a fitted effect of over 30% in size)
Method in brief: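 Counter-screen for viability: CellTiter-Glo ATP luminescence read after 3 h compound treatment (15-point titration, 0.76% DMSO final) of CHO-K1 cells at 37C, with 30 min room-temperature reagent incubation.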

[7] = qHTS RealTime-Glo MT Cell Viability Assay in HepG2 cells - 24 hour (AID 1224867); note: nearly all actives have a fitted effect of over 50% in size
Method in brief: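 Luminescence read-out: viable HepG2 cells reduce a prosubstrate to a NanoLuc substrate, giving a signal proportional to live cell number. Reads taken at 0, 8, 16, 24, 32 and 40 h of compound exposure at 37 C.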

[8] = qHTS RealTime-Glo MT Cell Viability Assay in HEK293 cells - 32 hour (AID 1224868); note: top concentration of the series differs between compounds; nearly all actives have a fitted effect of over 50% in size
Method in brief: (§1)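 Nonlytic real-time viability readout: viable cells convert prosubstrate to NanoLuc substrate, giving luminescence proportional to live cell number. HEK293, 600 cells/well, compound added after 5 h, continuous culture at 37 C.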

[9] = A CellTox Green Cytotoxicity Assay to monitor cytotoxicity in HEK293 cells - 0 hour (AID 1224869); note: nearly all actives have a fitted effect of over 50% in size
Method in brief: (§2)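 Fluorescence intensity, read at 0, 8, 16, 24, 32 and 40 h of compound treatment, reflected dye binding to DNA of dead HEK293 cells; compounds (23 nL, DMSO) were added 5 h after plating cells with reagent.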

[10] = qHTS RealTime-Glo MT Cell Viability Assay in HepG2 cells - 40 hour (AID 1224870); note: nearly all actives have a fitted effect of over 50% in size
Method in brief: (§3)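 HepG2 cells (600/well) mixed with RealTime-Glo MT reagent, settled 5 h at 37 C/5% CO2 before compound addition. Nonlytic NanoLuc luminescence from viable-cell prosubstrate reduction read repeatedly during 40 h treatment at 37 C.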

[11] = A CellTox Green Cytotoxicity Assay to monitor cytotoxicity in HEK293 cells - 40 hour (AID 1224871); note: nearly all actives have a fitted effect of over 45% in size
Method in brief: as §2

[12] = qHTS RealTime-Glo MT Cell Viability Assay in HEK293 cells - 16 hour (AID 1224872)
Method in brief: as §1

[13] = qHTS RealTime-Glo MT Cell Viability Assay in HepG2 cells - 8 hour (AID 1224873); note: nearly all actives have a fitted effect of over 55% in size
Method in brief: as §3

[14] = qHTS RealTime-Glo MT Cell Viability Assay in HEK293 cells - 40 hour (AID 1224874); conditions: RealTime-Glo luminescence; max response: active compounds read low; note: nearly all actives have a fitted effect of over 50% in size
Method in brief: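 Viable HEK293 cells reduce a cell-permeant prosubstrate; the product diffuses out and is consumed by NanoLuc in the medium to give light. Compounds went in after a 5 h incubation and plates were read over the treatment course.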

[15] = A CellTox Green Cytotoxicity Assay to monitor cytotoxicity in HEK293 cells - 24 hour (AID 1224875); note: series mostly up to about 77 µM; nearly all actives have a fitted effect of over 45% in size
Method in brief: as §2

[16] = A CellTox Green Cytotoxicity Assay to monitor cytotoxicity in HepG2 cells - 16 hour (AID 1224876); note: nearly all actives have a fitted effect of over 45% in size
Method in brief: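 Using 1536-well format, dye-containing HepG2 suspension was seeded, allowed 5 h at 37 C/5% CO2, dosed by pintool with compounds, positive and negative controls, and imaged for fluorescence across 40 h.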
% is set by controls: 0 for no effect and ±100 for the full control effect.

C=C(C)C1CC=C(C)C(=O)C1 (stereo not given)
inactive: outcome [1] | outcome [2] | outcome [3] | outcome [4] | outcome [5] | outcome [6] | outcome [7] | Potency [8] | Potency [9] | outcome [10] | Potency [11] | Potency [12] | outcome [13] | max response [14] 0.21% | Potency [15] | Potency [16]

O=C(Cn1ccnc1[N+](=O)[O-])NCc1ccccc1
inactive: outcome [1] | outcome [2] | outcome [3] | outcome [4] | outcome [5] | outcome [6] | outcome [7] | Potency [8] | Potency [9] | outcome [10] | Potency [11] | Potency [12] | outcome [13] | max response [14] -1.45% | Potency [15] | Potency [16]

CCOC(=O)CC1(C)OCC(C)O1 (stereo not given)
inactive: outcome [1] | outcome [2] | outcome [3] | outcome [4] | outcome [5] | outcome [6] | outcome [7] | Potency [8] | Potency [9] | outcome [10] | Potency [11] | Potency [12] | outcome [13] | max response [14] 1.97% | Potency [15] | Potency [16]

CC(C)Cn1cnc2c1c(=O)n(C)c(=O)n2C
inactive: outcome [1] | outcome [2] | outcome [3] | outcome [4] | outcome [5] | outcome [6] | outcome [7] | Potency [8] | Potency [9] | outcome [10] | Potency [11] | Potency [12] | outcome [13] | max response [14] 2.8% | Potency [15] | Potency [16]

O/N=C/C=N/O
inactive: outcome [1] | outcome [2] | outcome [3] | outcome [4] | outcome [5] | outcome [6] | outcome [7] | Potency [8] | Potency [9] | outcome [10] | Potency [11] | Potency [12] | outcome [13] | max response [14] 0.715% | Potency [15] | Potency [16]

CN(C)C(C)(C)CO
inactive: outcome [1] | outcome [2] | outcome [3] | outcome [4] | outcome [5] | outcome [6] | outcome [7] | Potency [8] | Potency [9] | outcome [10] | Potency [11] | Potency [12] | outcome [13] | max response [14] 1.89% | Potency [15] | Potency [16]

CC(=O)CC(=O)Nc1ccc(C)cc1C
inactive: outcome [1] | outcome [2] | outcome [3] | outcome [4] | outcome [5] | outcome [6] | outcome [7] | Potency [8] | Potency [9] | outcome [10] | Potency [11] | Potency [12] | outcome [13] | max response [14] -1.23% | Potency [15] | Potency [16]

CC(=O)OC1CCCCC1C(C)(C)C (stereo not given)
inactive: outcome [1] | outcome [2] | outcome [3] | outcome [4] | outcome [5] | outcome [6] | outcome [7] | Potency [8] | Potency [9] | outcome [10] | Potency [11] | Potency [12] | outcome [13] | max response [14] 3.56% | Potency [15] | Potency [16]

O=C(CCCl)NCCc1ccccc1
inactive: outcome [1] | outcome [2] | outcome [3] | outcome [4] | outcome [5] | outcome [6] | outcome [7] | Potency [8] | Potency [9] | outcome [10] | Potency [11] | Potency [12] | outcome [13] | max response [14] 5.46% | Potency [15] | Potency [16]

Cc1ccc(C(C)NC(=O)[C@@H](NC(=O)OC(C)C)C(C)C)cc1 (stereo not given in full)
inactive: outcome [1] | outcome [2] | outcome [3] | outcome [4] | outcome [5] | outcome [6] | outcome [7] | Potency [8] | Potency [9] | outcome [10] | Potency [11] | outcome [13] | max response [14] -6.73% | Potency [15] | Potency [16]

Cc1ccc(C)c([N+](=O)[O-])c1
inactive: outcome [1] | outcome [2] | outcome [3] | outcome [4] | outcome [5] | outcome [6] | outcome [7] | Potency [8] | Potency [9] | outcome [10] | Potency [11] | Potency [12] | outcome [13] | max response [14] 12.1% | Potency [15] | Potency [16]

CC(O)CC(C)O (stereo not given)
inactive: outcome [1] | outcome [2] | outcome [3] | outcome [4] | outcome [5] | outcome [6] | outcome [7] | Potency [8] | Potency [9] | outcome [10] | Potency [11] | Potency [12] | outcome [13] | max response [14] 0.995% | Potency [15] | Potency [16]

CC(=O)CCC1=C(C)CCCC1(C)C
inactive: outcome [1] | outcome [2] | outcome [3] | outcome [4] | outcome [5] | outcome [6] | outcome [7] | Potency [8] | Potency [9] | outcome [10] | Potency [12] | outcome [13] | max response [14] -7.96% | Potency [15]
